M1 antag = human CHRM1 antagonism | P11229 | CHO-K1 hM1, Fluo-8 calcium fluorescence, ACh EC80 antagonist | inhibition, % at 3 µM | actives 1.3% (n = 360,000);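 active = percent inhibition above its own plate's cutoff, namely the mean of that plate's compound wells plus 3 SD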;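 note: peak over basal fluorescence ratio during 140 s after agonist addition; 0% = ACh EC80 plus DMSO and 100% = DMSO alone without agonist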
Target sequence (P11229 whole entry, looked up): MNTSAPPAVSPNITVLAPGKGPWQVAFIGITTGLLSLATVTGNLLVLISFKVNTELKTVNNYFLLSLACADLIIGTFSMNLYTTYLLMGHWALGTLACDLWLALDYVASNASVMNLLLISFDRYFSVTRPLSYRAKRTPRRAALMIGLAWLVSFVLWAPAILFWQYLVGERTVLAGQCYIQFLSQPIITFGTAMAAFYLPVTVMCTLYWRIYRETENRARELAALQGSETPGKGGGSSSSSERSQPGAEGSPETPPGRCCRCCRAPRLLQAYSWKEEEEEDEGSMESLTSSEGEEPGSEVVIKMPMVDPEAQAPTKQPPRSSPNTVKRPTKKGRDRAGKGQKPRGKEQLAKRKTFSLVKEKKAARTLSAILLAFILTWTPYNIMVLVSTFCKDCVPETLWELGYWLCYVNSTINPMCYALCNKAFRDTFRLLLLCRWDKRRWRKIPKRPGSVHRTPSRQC
CHO-K1 Ca antag = counter-screen for M1 antagonists: effect in parental CHO-K1 cells | actives 0.6% (n = 360,000) | AID 602250 | ATP-induced calcium, Fluo-8 fluorescence | inhibition, % at 3 µM;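 active = inhibition above a per-plate cutoff, the plate's mean sample inhibition plus 3 SD, cut at about 24% in these data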;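 note: 0% = DMSO plus EC80 ATP and 100% = DMSO alone without ATP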
CHO-K1 Ca ag = counter-screen for M1 agonists: effect in parental CHO-K1 cells; Fluo-8 calcium fluorescence; scaled to maximal ATP response, vehicle zero; activation, % at 3 µM; actives 0.48% (n = 360,000); AID 602248; in the data active = activation above about 15%;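 note: untransfected CHO-K1 host cells lacking M1 receptor as counterscreen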
CHRM1 agonist = activates human CHRM1 receptor; P11229; CHO-K1 hM1, Fluo-8 calcium fluorescence, agonist mode; 0% DMSO, 100% acetylcholine EC100; activation, % at 3 µM; actives 0.33% (n = 360,000);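 active = activation above the run's mean compound activation plus 3 SD, cut at about 16% in these data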;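 note: peak over basal fluorescence ratio within a 140 s kinetic read after compound addition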
CHRM1 PAM = potentiates human M1 receptor response to acetylcholine. AID 588819. actives 0.088% (n = 360,000). CHO-K1 hM1, Fluo-8 calcium fluorescence, ACh EC20; 0% = ACh EC20, 100% = maximal ACh. activation, % at 3 µM; in the data active = activation above about 19%, passing the limit was not always enough
CHO-K1 Ca PAM = M1 PAM counterscreen hit in parental CHO-K1 cells; ATP EC20, Fluo-8 calcium fluorescence; 0% at ATP EC20, 100% at ATP max; activation, % at 3 µM; actives 0.02% (n = 360,000);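 active = activation above the run cutoff, the mean activation of all test compounds plus 3 SD, cut at about 40% in these data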;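 note: peak over basal fluorescence ratio in a 140 s read after ATP addition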
Starred values were filed as active, the others as inactive. An excerpt weighted towards active compounds, which were near 2.4% of everything screened.

SMILES	M1 antag	CHO-K1 Ca antag	CHO-K1 Ca ag	CHRM1 agonist	CHRM1 PAM	CHO-K1 Ca PAM
CCCSc1nc(-n2ncc(C#N)c2N)c2c3c(sc2n1)CCC(C)C3 (configuration not stated)	10	-18	0	-9	-9	9
CC(O)CN(CC(C)O)c1ccc2c(c1)Cc1cc([N+](=O)[O-])ccc1-2 (configuration not stated)	71*	60*	174*	134*	-29	-20
Cc1ccc(S(=O)(=O)Cc2ccc(C(=O)N3CCN(c4cc(C)ccc4C)CC3)o2)cc1	-9	-3	0	-1	8	9
CCCC(O)(CCN1CCOCC1)c1ccc(Br)cc1 (configuration not stated)	78*	-15	0	-7	-28	7
CCOC(=O)C1=C(COC(=O)/C=C/c2ccccc2Cl)NC(=O)NC1C (configuration not stated)	9	0	3	0	-4	-3
CCCCn1nnnc1NCc1ccc(N2CCCC2)cc1	91*	-3	0	-6	-20	2
COc1ccc([C@H]2C(C#N)=C([S-])N[C@](C)(O)[C@@H]2[n+]2ccccc2)cc1	74*	3	1	-9	-25	6
Cc1cccc[n+]1CC(=O)c1ccc(Cl)cc1	-25	6	0	-10	11	-11
COc1ccc(C(=O)Nc2ccccc2N2CCN(C(=O)c3ccccc3)CC2)cc1Br	35*	6	4	-5	-14	-12
Cc1cccc2c1N(CCOc1ccc(C(C)(C)C)cc1)C(=O)C2=O	-1	5	0	21*	-7	-4
COc1ccc(C)c2sc(N(CCCN(C)C)C(=O)c3ccc(S(=O)(=O)N4CCc5ccccc5C4)cc3)nc12	9	10	19*	-7	-12	8
Cc1sc2ncnc(NCC(O)c3ccc([N+](=O)[O-])cc3)c2c1C (configuration not stated)	34*	27*	18*	0	-20	0
O=C(COC(=O)c1ccc(F)cc1F)NC1CC1	9	30*	-1	-4	-7	-15
Cc1cccc(C(=O)NN2S(=O)(=O)c3ccccc3S2(=O)=O)c1	33*	-22	1	-3	5	13
COc1ccc(Br)cc1/C(C)=N/NC1=NCCN1	79*	9	6	68*	-14	-4
CC(=O)c1ccc(NC(=O)Nc2ccc(Br)cc2C)cc1	31*	-13	4	3	-10	19
CC(=O)c1ccc(N2CCN(C3CCC(C(C)(C)C)CC3)CC2)cc1 (configuration not stated)	39*	6	0	-11	-22	-24
C=CCNc1nc(Nc2ccc([N+](=O)[O-])cc2)nc(OC)n1	-1	29*	-1	-9	-2	-5
O=C(COc1ccc(S(=O)(=O)NC2CCCCC2)cc1Cl)NCc1cccnc1	7	28*	0	-1	8	-9
CN1CCCC(C#CC(O)(c2ccccc2)c2ccccc2)C1 (configuration not stated)	99*	-2	0	-13	-35	3
O=C(Nc1ccc(Br)c(C(F)(F)F)c1)c1ccccc1	8	3	7	-8	-19	14
c1ccc2c(c1)Sc1cnccc1N2CC1CO1 (configuration not stated)	10	-7	0	-9	-14	7
CC(=O)Nc1ccc(Nc2c3c4c(cccc4n(C)c2=O)C(=O)c2ccccc2-3)cc1	0	-6	2	-4	2	18
CN(C)C1=NC[C@H](Cc2ccccc2)N1CCCCc1ccccc1	34*	-17	2	-9	-23	13
C=CCNC(=O)c1cc2cccc(OC)c2oc1=O	-2	-10	0	-6	7	-5
SMILES	M1 antag	CHO-K1 Ca antag	CHO-K1 Ca ag	CHRM1 agonist	CHRM1 PAM	CHO-K1 Ca PAM
COC(=O)c1ccc(CN2CCN(Cc3ccccc3)C(CCO)C2)cc1 (configuration not stated)	-9	-3	0	-10	-1	17
COc1ccc(-n2cc(CNCc3cccnc3)c(-c3cccc(F)c3)n2)cc1	-1	-17	2	-5	3	-14
COCc1ccc(C(=O)N(C)CC2CCCN(CCc3ccc(OC)cc3)C2)o1 (configuration not stated)	52*	-12	0	-5	-22	-4
CCOc1ccc(C(=O)COC(=O)CC)cc1	2	-7	0	-4	-3	4
O=C(N/N=C/c1cccs1)c1ccc2nc[nH]c2c1	35*	14	4	0	-11	-16
Clc1ccc(C2[C@H]3CN(CC4CCCCC4)[C@H](c4ccccc4)C34CC2(c2ccccc2)C4)cn1 (some centres not stated)	-4	-16	0	-1	14	7
O=C(Nc1ccc([N+](=O)[O-])cc1)c1cc2ccccc2nc1Cl	6	-2	9	0	-9	1
COc1ccc(-n2nc([N+](=O)[O-])c(=NCCc3ccccc3)n2O)cc1	2	-7	2	-6	5	15
C[C@H](CO)N1C[C@H](C)[C@@H](CN(C)CC2CC2)Oc2c(NC(=O)C3CC3)cccc2C1=O	6	-5	0	-7	-3	-1
O=C(CSc1nc(-c2ccco2)cc(C(F)(F)F)n1)NC1CCCC1	-3	24*	2	3	-2	5
O=C1C2CCCCC2C(=O)N1c1ccc(NC2CCN(Cc3ccccc3)CC2)c([N+](=O)[O-])c1 (configuration not stated)	48*	-6	0	-8	-26	9
FC(F)(F)c1cc(NCc2cccs2)n2ncnc2n1	-4	-4	1	-4	8	27
C[C@H]1CN([C@@H](C)CO)C(=O)c2cc(Br)cnc2O[C@H]1CN(C)C(=O)c1cnccn1	-8	-8	0	0	12	15
Cc1cc(NC(=O)CCCn2nc([N+](=O)[O-])c(Br)c2C)no1	6	8	3	-4	-1	3
CC(C)CNC(=O)CSc1nc(-c2cccs2)cc(C(F)(F)F)n1	-15	24*	-1	-3	-4	-6
C[C@@H]1CCCCO[C@H](CN(C)S(=O)(=O)c2cccs2)[C@H](C)CN([C@@H](C)CO)C(=O)c2cc(NC(=O)NC3CCCCC3)ccc2O1	-10	-11	0	-7	-2	20
O=C(Nc1ccccc1Cl)N1CCCN(c2nc(-c3ccccc3)ns2)CC1	38	23	13	0	-21	-18
COc1ccc(OC)c(-c2cc(C3CCN(c4cc(Cl)nc(N)n4)CC3)[nH]n2)c1	18	25*	0	-2	-5	-7

Screening results from PubChem.
